According to PubChem BioAssay AID1159580 (chemical genetic matrix, 2015):
In all, about 5,500 compounds went through this assay and about 2,000 (36%) were called active. Inconclusive results (about 18%) are left out. Cut-off read from the data, not from the text of the source: active = normalized growth mostly below about 0.91 (no sharp cut-off); inconclusive = no clear call, values can overlap the other calls; inactive = mostly above about 0.92. The list shows a part of the results.

Test: chemical genetic growth profiling, strain panel (AID 1159580);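 note: tested at 20 µM; growth read once vehicle control cultures reached saturation at 30 °C; 1 = growth at the plate median or of vehicle wells; lower values mean less growth of the strain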
Details: growth OD

Measured: normalized growth

COc1cc(O)ccc1C(C)=O
inactive: S. cerevisiae deletion strains, locus YJR043C, strain POL32, stronger effect = lower value 0.977 | S. cerevisiae deletion strains, locus YJR066W, strain TOR1, stronger effect = lower value 0.957 | S. cerevisiae deletion strains, locus YJR075W, strain HOC1, stronger effect = lower value 0.966 | S. cerevisiae deletion strains, locus YKL009W, strain mrt4, stronger effect = lower value 0.999 | S. cerevisiae deletion strains, locus YKL068W, stronger effect = lower value 0.974 | S. cerevisiae deletion strains, locus YKL085W, strain MDH1 (second series), stronger effect = lower value 0.986 | S. cerevisiae deletion strains, locus YKL085W, strain MDH1, stronger effect = lower value 0.986 | S. cerevisiae deletion strains, locus YKL160W, strain elf1, stronger effect = lower value 1.02 | S. cerevisiae deletion strains, locus YKL190W, strain CNB1, stronger effect = lower value 0.995 | S. cerevisiae deletion strains, locus YKR001C, strain vps1, stronger effect = lower value 0.975 | S. cerevisiae deletion strains, locus YKR026C, strain gcn3, stronger effect = lower value 1.03 | S. cerevisiae deletion strains, locus YKR091W, strain srl3, stronger effect = lower value 1.02 | S. cerevisiae deletion strains, locus YLL001W, strain dnm1, stronger effect = lower value 1.03 | S. cerevisiae deletion strains, locus YLL026W, stronger effect = lower value 1.01 | S. cerevisiae deletion strains, locus YLL041C, strain sdh2, stronger effect = lower value 1.01 | S. cerevisiae deletion strains, locus YLR027C, strain aat2, stronger effect = lower value 1.01 | S. cerevisiae deletion strains, locus YLR039C, strain RIC1, stronger effect = lower value 0.977 | S. cerevisiae deletion strains, locus YLR058C, strain SHM2, stronger effect = lower value 0.954 | S. cerevisiae deletion strains, locus YLR102C, strain apc9, stronger effect = lower value 0.98 | S. cerevisiae deletion strains, locus YLR113W, strain HOG1, stronger effect = lower value 1.01 | S. cerevisiae deletion strains, locus YLR221C, strain rsa3, stronger effect = lower value 1.03 | S. cerevisiae deletion strains, locus YLR258W, strain gsy2, stronger effect = lower value 1.02 | S. cerevisiae deletion strains, locus YLR262C, strain YPT6 (second series), stronger effect = lower value 1.03 | S. cerevisiae deletion strains, locus YLR262C, strain YPT6, stronger effect = lower value 0.899 | S. cerevisiae deletion strains, locus YLR268W, strain sec22, stronger effect = lower value 1.04 | S. cerevisiae deletion strains, locus YLR320W, strain mms22, stronger effect = lower value 1.03 | S. cerevisiae deletion strains, locus YLR330W, strain CHS5, stronger effect = lower value 0.991 | S. cerevisiae deletion strains, locus YLR342W, strain FKS1 (second series), stronger effect = lower value 1.07 | S. cerevisiae deletion strains, locus YLR342W, strain FKS1, stronger effect = lower value 1.03 | S. cerevisiae deletion strains, locus YLR357W, strain rsc2, stronger effect = lower value 1.01 | S. cerevisiae deletion strains, locus YLR370C, strain arc18, stronger effect = lower value 1.02 | S. cerevisiae deletion strains, locus YLR371W, strain rom2, stronger effect = lower value 0.973 | S. cerevisiae deletion strains, locus YLR384C, strain iki3, stronger effect = lower value 1.05 | S. cerevisiae deletion strains, locus YLR418C, strain cdc73, stronger effect = lower value 0.973 | S. cerevisiae deletion strains, locus YML016C, strain PPZ1, stronger effect = lower value 0.989 | S. cerevisiae deletion strains, locus YML032C, strain rad52, stronger effect = lower value 0.951 | S. cerevisiae deletion strains, locus YML120C, strain ndi1, stronger effect = lower value 1.02 | S. cerevisiae deletion strains, locus YML124C, strain tub3, stronger effect = lower value 0.997 | S. cerevisiae deletion strains, locus YMR058W, strain fet3, stronger effect = lower value 1.03 | S. cerevisiae deletion strains, locus YMR078C, strain ctf18, stronger effect = lower value 0.99 | S. cerevisiae deletion strains, locus YMR125W, strain sto1, stronger effect = lower value 1.03 | S. cerevisiae deletion strains, locus YMR129W, stronger effect = lower value 1.02 | S. cerevisiae deletion strains, locus YMR205C, strain PFK2, stronger effect = lower value 1.04 | S. cerevisiae deletion strains, locus YMR223W, strain ubp8, stronger effect = lower value 0.979 | S. cerevisiae deletion strains, locus YMR231W, strain pep5, stronger effect = lower value 1.01 | S. cerevisiae deletion strains, locus YMR263W, strain SAP30, stronger effect = lower value 0.985 | S. cerevisiae deletion strains, locus YMR307W, strain GAS1, stronger effect = lower value 0.997 | S. cerevisiae deletion strains, locus YNL067W, strain RPL9B, stronger effect = lower value 0.981 | S. cerevisiae deletion strains, locus YNL071W, strain lat1, stronger effect = lower value 1.02 | S. cerevisiae deletion strains, locus YNL153C, strain GIM3, stronger effect = lower value 0.961 | S. cerevisiae deletion strains, locus YNL183C, strain NPR1, stronger effect = lower value 0.968 | S. cerevisiae deletion strains, locus YNL209W, strain ssb2, stronger effect = lower value 1.02 | S. cerevisiae deletion strains, locus YNL233W, strain BNI4, stronger effect = lower value 0.975 | S. cerevisiae deletion strains, locus YNL248C, strain rpa49, stronger effect = lower value 1.02 | S. cerevisiae deletion strains, locus YNL250W, strain rad50, stronger effect = lower value 0.974 | S. cerevisiae deletion strains, locus YNL271C, strain bni1, stronger effect = lower value 0.988 | S. cerevisiae deletion strains, locus YNL298W, strain CLA4, stronger effect = lower value 0.981 | S. cerevisiae deletion strains, locus YNL307C, strain MCK1, stronger effect = lower value 0.992 | S. cerevisiae deletion strains, locus YNL322C, strain KRE1 (second series), stronger effect = lower value 1.02 | S. cerevisiae deletion strains, locus YNR049C, strain mso1, stronger effect = lower value 1.02 | S. cerevisiae deletion strains, locus YNR052C, strain pop2, stronger effect = lower value 0.983 | S. cerevisiae deletion strains, locus YOL012C, strain htz1 1.92 | S. cerevisiae deletion strains, locus YOL147C, strain pex11, stronger effect = lower value 1 | S. cerevisiae deletion strains, locus YOR001W, strain rrp6, stronger effect = lower value 1.01 | S. cerevisiae deletion strains, locus YOR061W, strain CKA2, stronger effect = lower value 0.96 | S. cerevisiae deletion strains, locus YOR069W, strain VPS5, stronger effect = lower value 0.999 | S. cerevisiae deletion strains, locus YOR070C, strain gyp1, stronger effect = lower value 1.02 | S. cerevisiae deletion strains, locus YOR080W, strain dia2, stronger effect = lower value 1.02 | S. cerevisiae deletion strains, locus YOR083W, strain WHI5, stronger effect = lower value 1.03 | S. cerevisiae deletion strains, locus YOR106W, strain vam3, stronger effect = lower value 1.02 | S. cerevisiae deletion strains, locus YOR136W, strain idh2, stronger effect = lower value 0.995 | S. cerevisiae deletion strains, locus YOR144C, strain elg1, stronger effect = lower value 0.986 | S. cerevisiae deletion strains, locus YOR184W, strain ser1, stronger effect = lower value 0.971 | S. cerevisiae deletion strains, locus YOR231W, strain MKK1, stronger effect = lower value 1.02 | S. cerevisiae deletion strains, locus YOR265W, strain rbl2, stronger effect = lower value 1.02 | S. cerevisiae deletion strains, locus YOR270C, strain vph1, stronger effect = lower value 1.04 | S. cerevisiae deletion strains, locus YOR290C, strain snf2, stronger effect = lower value 1.01 | S. cerevisiae deletion strains, locus YOR316C, strain cot1, stronger effect = lower value 0.98 | S. cerevisiae deletion strains, locus YPL051W, strain arl3, stronger effect = lower value 1.02 | S. cerevisiae deletion strains, locus YPL055C, strain LGE1, stronger effect = lower value 0.957 | S. cerevisiae deletion strains, locus YPL078C, strain atp4, stronger effect = lower value 1.02 | S. cerevisiae deletion strains, locus YPL106C, strain sse1, stronger effect = lower value 1.01 | S. cerevisiae deletion strains, locus YPL240C, strain hsp82, stronger effect = lower value 1.01 | S. cerevisiae deletion strains, locus YPL256C, strain CLN2, stronger effect = lower value 1.04 | S. cerevisiae deletion strains, locus YPR119W, strain clb2, stronger effect = lower value 0.984 | S. cerevisiae deletion strains, locus YPR141C, strain kar3, stronger effect = lower value 0.976 | S. cerevisiae deletion strains, locus YPR163C, strain tif3, stronger effect = lower value 0.978 | S. cerevisiae deletion strains, locus YPR167C, strain met16, stronger effect = lower value 0.983 | S. cerevisiae deletion strains, strain wtn01, stronger effect = lower value 1.02 | S. cerevisiae strains, strain wild type, stronger effect = lower value 0.997
